Potency data for 14 compounds are collected here from PubChem BioAssay (NCATS).

Inconclusive results are not listed. Activity calls are given as the source filed them. Calls follow the shape of the dose curve; as a rule, active = well fitted curve in the direction sought with a large enough effect; inconclusive = small, poorly fitted or top-dose-only effect, or another doubt; inactive = no such curve, though single readings can be large; an effect the other way counts as inactive or inconclusive.

A short description of experiment [1]: Quantitative High-Throughput drug screen in 47 multiple myeloma cell lines against the NCATS MIPE library collection: Karpas620_DSMZ cell viability assay (AID 1918959). Also: nearly all actives have a fitted effect of over 30% in size. The essentials:
(§1)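 Myeloma cells (500 per well) were exposed to MIPE 4.0 compounds by pin transfer and incubated 48 hours at 37C, 5% CO2. Viability was read as ATP by CellTiter-Glo luminescence, normalised to DMSO (100%) and media-only (0%) wells.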

A short description of experiment [2]: Quantitative High-Throughput drug screen in 47 multiple myeloma cell lines against the NCATS MIPE library collection: JIM3_ECACC cell viability assay (AID 1918963; also: nearly all actives have a fitted effect of over 35% in size; also: potency is read from the fitted curve at half-maximal effect). The essentials:
as §1

Experiment [3] can be described thus: Quantitative High-Throughput drug screen in 47 multiple myeloma cell lines against the NCATS MIPE library collection: H1112_PLB cell viability assay (AID 1918967; also: nearly all actives have a fitted effect of over 30% in size; also: potency is read from the fitted curve at half-maximal effect). The essentials:
(§2)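 Approved and investigational drugs from MIPE 4.0 were added by pin tool to 500 cells per well. After 48 hours at 37C, ATP-based CellTiter-Glo luminescence indicated remaining viability.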

The nature of experiment [4]: Quantitative High-Throughput drug screen in 47 multiple myeloma cell lines against the NCATS MIPE library collection: Karpas25_ECACC cell viability assay (AID 1918968; also: nearly all actives have a fitted effect of over 35% in size; also: potency is read from the fitted curve at half-maximal effect). In a few lines: as §2
Experiment [5] in a line: Quantitative High-Throughput drug screen in 47 multiple myeloma cell lines against the NCATS MIPE library collection: KMS27_JCRB cell viability assay (AID 1918970). Also: nearly all actives have a fitted effect of over 30% in size. Also: potency is read from the fitted curve at half-maximal effect. As to conditions: KMS27 myeloma cells, CellTiter-Glo ATP viability, 48 h; viability (% of DMSO): at 45.8 µM (top of the series). The essentials:
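ATP-based viability (CellTiter-Glo luminescence) is measured in cells treated 48 h with approved and investigational drugs at 37 °C. Controls are DMSO-only wells for full viability and media-only wells for none.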
Background: ATP-based viability assays read luminescence as a measure of living cells.

Experiment [6] is described as follows: Quantitative High-Throughput drug screen in 47 multiple myeloma cell lines against the NCATS MIPE library collection: KMS12PE_JCRB cell viability assay (AID 1918972). Also: nearly all actives have a fitted effect of over 30% in size. Also: potency is read from the fitted curve at half-maximal effect. In a few lines:
(§3)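 CellTiter-Glo ATP luminescence gave viability after 48 h compound treatment at 37C of 500 multiple myeloma cells per well. Normalisation used DMSO-only wells as 100% and media-only wells as 0% viability; primary qHTS of approved and investigational drugs.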

A short description of experiment [7]: Quantitative High-Throughput drug screen in 47 multiple myeloma cell lines against the NCATS MIPE library collection: KMS20_JCRB cell viability assay (AID 1918973). Also: nearly all actives have a fitted effect of over 45% in size. Also: potency is read from the fitted curve at half-maximal effect. The essentials:
as §2

A short description of experiment [8]: Quantitative High-Throughput drug screen in 47 multiple myeloma cell lines against the NCATS MIPE library collection: MOLP8_DSMZ cell viability assay (AID 1918977). Also: nearly all actives have a fitted effect of over 45% in size. Also: potency is read from the fitted curve at half-maximal effect. The essentials:
(§4)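 ATP-based CellTiter-Glo luminescence after 48 h drug exposure (37 °C, 5% CO2) of 500 myeloma cells per well. DMSO-only wells set 100% viability, media-only wells 0%; MIPE 4.0 library added by pin tool.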

Experiment [9] is described as follows: Quantitative High-Throughput drug screen in 47 multiple myeloma cell lines against the NCATS MIPE library collection: NCIH929_DSMZ cell viability assay (AID 1918978). Also: nearly all actives have a fitted effect of over 35% in size. Also: potency is read from the fitted curve at half-maximal effect. In a few lines: as §4
Experiment [10] in a line: Quantitative High-Throughput drug screen in 47 multiple myeloma cell lines against the NCATS MIPE library collection: OCIMY1_PLB cell viability assay (AID 1918979). Also: nearly all actives have a fitted effect of over 35% in size. Also: potency is read from the fitted curve at half-maximal effect. In a few lines: as §4
Experiment [11] is described as follows: Quantitative High-Throughput drug screen in 47 multiple myeloma cell lines against the NCATS MIPE library collection: KMM1_JCRB cell viability assay (AID 1918960). Also: nearly all actives have a fitted effect of over 30% in size. Also: potency is read from the fitted curve at half-maximal effect. The essentials:
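CellTiter-Glo luminescence after 48 h exposure gives viability, scaled between DMSO-only (100%) and media-only (0%) controls. Library compounds are pinned onto 500 myeloma cells per well, incubated at 37C with 5% CO2.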

A short description of experiment [12]: Quantitative High-Throughput drug screen in 47 multiple myeloma cell lines against the NCATS MIPE library collection: JIM1_ECACC cell viability assay (AID 1918964; also: potency is read from the fitted curve at half-maximal effect). In a few lines: as §2
Experiment [13] is described as follows: Quantitative High-Throughput drug screen in 47 multiple myeloma cell lines against the NCATS MIPE library collection: JJN3_DSMZ cell viability assay (AID 1918966; also: nearly all actives have a fitted effect of over 50% in size; also: potency is read from the fitted curve at half-maximal effect). The essentials:
as §2

The nature of experiment [14]: Quantitative High-Throughput drug screen in 47 multiple myeloma cell lines against the NCATS MIPE library collection: KMS12BM_JCRB cell viability assay (AID 1918971). Also: nearly all actives have a fitted effect of over 35% in size. Also: potency is read from the fitted curve at half-maximal effect. The essentials:
(§5)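 qHTS of the MIPE 4.0 collection: 500 myeloma cells/well, 48 h drug exposure at 37C in 5% CO2, then CellTiter-Glo for 5 min at room temperature before luminescence reading.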

The nature of experiment [15]: Quantitative High-Throughput drug screen in 47 multiple myeloma cell lines against the NCATS MIPE library collection: KMS26_JCRB cell viability assay (AID 1918975). Also: nearly all actives have a fitted effect of over 45% in size. Also: potency is read from the fitted curve at half-maximal effect. The essentials: as §5
Experiment [16] can be described thus: Quantitative High-Throughput drug screen in 47 multiple myeloma cell lines against the NCATS MIPE library collection: INA6_PLB cell viability assay (AID 1918965; also: nearly all actives have a fitted effect of over 55% in size; also: potency is read from the fitted curve at half-maximal effect). The essentials:
as §3

Experiment [17] in a line: Quantitative High-Throughput drug screen in 47 multiple myeloma cell lines against the NCATS MIPE library collection: KHM11_PLB cell viability assay (AID 1918962). Also: nearly all actives have a fitted effect of over 35% in size. Also: potency is read from the fitted curve at half-maximal effect. In a few lines: as §1
Experiment [18] is described as follows: Quantitative High-Throughput drug screen in 47 multiple myeloma cell lines against the NCATS MIPE library collection: MMM1_PLB cell viability assay (AID 1918976). In a few lines: as §4
A short description of experiment [19]: Quantitative High-Throughput drug screen in 47 multiple myeloma cell lines against the NCATS MIPE library collection: Karpas417_ECACC cell viability assay (AID 1918961). Also: potency is read from the fitted curve at half-maximal effect. As to conditions: Karpas417 myeloma viability, CellTiter-Glo ATP luminescence, 48 h; viability (% of DMSO): at 45.8 µM (top of the series). In a few lines: as §3

Turning to `CN1[C@H]2CC(OC(=O)[C@@H](CO)c3ccccc3)C[C@H]1[C@H]1O[C@H]12` (stereo partly drawn), the Potency result in [1], in experiment [2], in experiment [3], in experiment [4], in [5] and in [6] was “inactive” each time. Moreover, the Potency result in experiment [8], in [9] and in experiment [10] was “inactive” in each case. The Potency in [7] is 0.007 µM (active).

Take `Cc1cn([C@@H]2O[C@H](CO)[C@@H](O)[C@H]2F)c(=O)[nH]c1=O`: the Potency entry in [1], in [2], in experiment [3], in [4], in experiment [9] and in [10] was “inactive” each time. The Potency in [6] was 13.2 µM (active).

As for `Nc1ccn(C[C@@H](CO)OCP(=O)(O)O)c(=O)n1`, the Potency entry in experiment [11], in experiment [2], in experiment [12], in [13], in experiment [14] and in [6] was “inactive” each time. For the same compound, the Potency entry in experiment [15], in experiment [8], in experiment [9] and in experiment [10] was “inactive” throughout.

For `Cc1cncc2cccc(S(=O)(=O)N3CCCN(C(=O)CN)C[C@@H]3C)c12`, the Potency entry in experiment [11], in experiment [2], in experiment [14], in [15] and in experiment [8] was “inactive” throughout. For the same compound, the Potency in [16] is 16.6 µM (active); in [3] it was 20.9 µM (active); in experiment [5], 0.418 µM (active); in [6], 16.6 µM (active); in [9] it was 18.7 µM (active).

As to `O=c1c(O)c(-c2ccc(O)c(O)c2)oc2cc(O)ccc12`, the Potency is 5.9 µM (active) in experiment [11]; 13.2 µM (active) in experiment [17]; 13.2 µM (active) in [2]; 7.43 µM (active) in [16]; 26.4 µM (active) in experiment [3]; 8.33 µM (active) in experiment [4]. Further, the Potency was 26.4 µM (active) in [14]; 26.4 µM (active) in experiment [18]; 18.7 µM (active) in [8]; 18.7 µM (active) in [9]; 23.5 µM (active) in experiment [10].

As for `CCOc1cc2ncc(C#N)c(Nc3ccc(OCc4ccccn4)c(Cl)c3)c2cc1NC(=O)C=CCN(C)C`, the Potency was 0.935 µM (active) in experiment [11]; 0.935 µM (active) in [17]; 0.418 µM (active) in experiment [12]; 0.662 µM (active) in [4]; 0.264 µM (active) in experiment [5]; 5.26 µM (active) in experiment [14]. In addition, the Potency in experiment [7] is 0.935 µM (active); in [9], 0.833 µM (active).

Consider `CC(C)n1cnc2c(NCCc3ccc(O)cc3)nc(-c3csc4ccccc34)nc21`, for which, in experiment [11], the Potency result was “inactive”. Also, the Potency in [2] was 9.35 µM (active); in experiment [16], 20.9 µM (active); in experiment [3], 13.2 µM (active); in experiment [4], 4.18 µM (active); in [7], 7.43 µM (active); in experiment [15], 11.8 µM (active). In addition, the Potency in [10] is 20.9 µM (active).

Take `Cn1c(Nc2ccc(C(F)(F)F)cc2)nc2cc(Oc3ccnc(-c4ncc(C(F)(F)F)[nH]4)c3)ccc21`: the Potency in experiment [11] is 16.6 µM (active); in experiment [19], 4.18 µM (active); in [17], 18.7 µM (active); in experiment [2], 18.7 µM (active); in experiment [12], 9.35 µM (active); in experiment [16], 20.9 µM (active). In addition, the Potency in experiment [13] is 16.6 µM (active); in experiment [3], 8.33 µM (active); in [4] it was 3.72 µM (active); in [5], 14.8 µM (active); in experiment [6], 5.26 µM (active); in experiment [8] it was 6.62 µM (active).

Regarding `CC(=O)O[C@H]1C[C@@H]2CC[C@H]3[C@H]4C[C@H]([N+]5(C)CCCCC5)[C@@H](OC(C)=O)[C@@]4(C)CC[C@@H]3[C@@]2(C)C[C@H]1N1CCCCC1`, the Potency entry in experiment [11], in experiment [19], in experiment [2], in experiment [16], in [3] and in experiment [4] was “inactive” in each case. For the same compound, the Potency result in experiment [14], in [15], in experiment [8], in [9] and in [10] was “inactive” each time.

Regarding `CCOC(=O)N1CCN([N+]([O-])=NOc2ccc([N+](=O)[O-])cc2C#N)CC1`, the Potency in experiment [11] was 1.18 µM (active); in experiment [19], 0.0662 µM (active); in experiment [2], 1.05 µM (active); in experiment [16], 1.18 µM (active); in experiment [3] it was 0.526 µM (active); in experiment [5] it was 0.372 µM (active). Further, the Potency in experiment [14] was 1.48 µM (active); in experiment [6], 0.833 µM (active); in experiment [15], 0.935 µM (active); in experiment [18], 0.526 µM (active); in experiment [9], 2.96 µM (active).

Regarding `C[C@H]1O[C@H](O[C@H]2[C@H](O)[C@@H](O)[C@@H](O[C@H]3[C@H](O)[C@@H](O)C(O)O[C@H]3CO)O[C@H]2CO)[C@H](O)[C@@H](O)[C@H]1N[C@H]1C=C(CO)[C@@H](O)[C@H](O)[C@@H]1O` (stereo partly drawn), the Potency entry in experiment [11], in [17], in experiment [2], in experiment [16], in [3] and in [8] was “inactive” each time. Moreover, the Potency result in experiment [10] is “inactive”.

As for `CC(=O)NC(CS)C(=O)O` (stereo not drawn), the Potency result in experiment [11], in experiment [17], in experiment [2], in [3], in experiment [4] and in experiment [7] was “inactive” in each case. The Potency entry in experiment [9] is “inactive”. Besides, the figures for the Potency in [16] and in experiment [18] were 2.96 µM (active) and 18.7 µM (active), respectively.

In the case of `Cn1cc(-c2cnn3c(N)c(Br)c([C@H]4CCCNC4)nc23)cn1`, the Potency in [11] is 0.372 µM (active); in experiment [19], 0.132 µM (active); in [17], 0.526 µM (active); in experiment [2], 1.87 µM (active); in experiment [12], 0.118 µM (active); in experiment [16] it was 0.662 µM (active). Further, the Potency in [13] was 0.59 µM (active); in experiment [3], 2.64 µM (active); in [4], 0.662 µM (active); in [14], 2.96 µM (active); in experiment [6] it was 3.72 µM (active); in experiment [7], 1.48 µM (active). In addition, the Potency in [18] is 0.662 µM (active); in [8], 0.833 µM (active); in experiment [9], 0.833 µM (active).

With `COC(=O)[C@@H]1[C@H]2C[C@@H]3c4[nH]c5ccccc5c4CCN3C[C@@H]2CC[C@@H]1O`, the Potency result in experiment [11], in experiment [2], in experiment [16], in experiment [3], in experiment [4] and in [5] was “inactive” each time. The Potency result in experiment [15], in experiment [8] and in experiment [9] was “inactive” in each case.
